Reference: PubChem BioAssay (NCI)
About 83,000 compounds went through this panel and 20% of them were active in at least one assay; those are over-represented in the sample as a whole.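 Note: values are percent growth. 100 is the growth of untreated cells, values between 100 and 0 indicate rising inhibition; between -100 and 0 indicates cell death.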 Calls of active or inactive are those of the source. The calls were made as follows: active = growth percent below 10; inactive = the rest.

How the values were obtained:
Assay in all cases: NCI-60 one-dose screen, 48 h (100 = growth as untreated, 0 = no growth, -100 = all killed)
Details in all cases: 10 µM unless noted
[1] = tested on: SK-MEL-2 melanoma
[2] = tested on: EKVX NSCLC
[3] = tested on: SN12C renal
[4] = tested on: UO-31 renal
[5] = tested on: TK-10 renal
[6] = tested on: ACHN renal
[7] = tested on: CAKI-1 renal
[8] = tested on: CCRF-CEM leukemia
[9] = tested on: MOLT-4 leukemia

Measured: growth

O=C(N/N=C/c1cc2ccccc2n2nnnc12)Nc1ccccc1
inactive: [1] 105% | [2] 98% | [3] 100% | [4] 94.1% | [5] 101% | [6] 108% | [7] 94.5% | [8] 103% | [9] 101%

C=C1C(=O)O[C@H]2[C@H]1CC/C(COC(=O)NCCc1c[nH]c3ccc(OC)cc13)=C\CC[C@@]1(C)O[C@@H]21
active: [3] -34.4% | [4] -99.3% | [5] -13.1% | [6] -59% | [7] -66.2% | [8] -6.35% | [9] 3.53%
inactive: [1] 62.1% | [2] 19.8%

Cn1ccnc1C(=O)/C=C/c1ccc(CC(=O)NC2CCCCC2)cc1
inactive: [1] 108% | [2] 77.4% | [3] 61.2% | [4] 60.4% | [5] 94.8% | [6] 81.3% | [7] 66.9% | [8] 33.5% | [9] 67.7%

CC1(C)c2[nH]c3ccccc3c2C[C@]2(C)[C@H]3C(=O)C=C4[C@@H]5C[C@@](C)(C(N)=O)CC[C@]5(C)CC[C@@]4(C)[C@]3(C)CC[C@@H]12
inactive: [1] 81.8% | [2] 68.4% | [3] 72% | [4] 42.6% | [5] 70.5% | [6] 76.7% | [7] 82.8% | [8] 66.7% | [9] 32.6%

COc1cc2oc(-c3cccc(C(=O)Nc4ccc5c(c4)OCO5)c3)cc(=O)c2c(O)c1OC
inactive: [1] 89.9% | [2] 87% | [3] 68.7% | [4] 82.1% | [5] 98.6% | [6] 75.3% | [7] 76.9% | [8] 97.2% | [9] 101%

CCCCCCNC(=O)Oc1ccc(/C(=C(\C)c2ccccc2)c2ccc(OCCN3CCCCC3)cc2)cc1
inactive: [1] 75.3% | [2] 77.7% | [3] 71.4% | [4] 39.4% | [5] 83.3% | [6] 90.2% | [7] 44.8% | [8] 60.7% | [9] 43.7%

O=C(CCN1CCCC1)Nc1ccc2c(NCCc3ccccc3)c3ccccc3nc2c1
active: [1] -58.8% | [2] -4.89% | [3] -12.5% | [4] -10.8% | [5] 3.29% | [7] 4.47% | [8] -9.81% | [9] -17.6%
inactive: [6] 11%

C/C(=N\Nc1cc(C)nc2ccc(Br)cc12)c1ccc([N+](=O)[O-])cc1
inactive: [1] 93.1% | [2] 78.2% | [3] 60.2% | [4] 64.4% | [5] 115% | [6] 42.5% | [7] 84.6% | [8] 13.5% | [9] 53.1%

O=S(=O)(NCCNc1nccc(-c2c(-c3cccc(O)c3)nc3occn23)n1)c1ccccc1
inactive: [1] 61.3% | [2] 109% | [3] 72.7% | [4] 101% | [5] 130% | [6] 82.1% | [7] 78.3% | [8] 80.9% | [9] 94.2%

O=C(c1nnc(Nc2ccccc2Br)o1)c1c[nH]c2ccccc12
inactive: [1] 110% | [2] 104% | [3] 93.4% | [4] 87% | [5] 112% | [6] 90.8% | [7] 87.4% | [8] 97.5% | [9] 106%

COC(=O)C1=C(C(=O)ON)C2C=CC1(C(Cc1ccccc1)Nc1ccccc1)O2 (configuration not stated)
active: [5] -63.7% | [6] -99.7% | [8] -7.87%
inactive: [1] 86.7% | [2] 91.9% | [3] 87.4% | [4] 16.9% | [7] 57.3% | [9] 12.9%

COc1ccc(C(C)=O)c(OC)c1
inactive: [1] 94.6% | [2] 114% | [3] 106% | [4] 97.4% | [5] 99.5% | [6] 110% | [7] 99.7% | [8] 103% | [9] 102%

COc1ccc(N2CCN(c3ccc(NC4=C(Cl)C(=O)c5ncccc5C4=O)cc3)CC2)cc1
inactive: [1] 71.8% | [2] 78.8% | [3] 45.5% | [4] 46.2% | [5] 74.8% | [6] 67.3% | [7] 61.1% | [8] 24.6% | [9] 53.3%

CCN(CC)c1ccc(/C=N/NC(=O)CSc2nc3ccccc3c(=O)n2CCc2ccc(S(N)(=O)=O)cc2)c(O)c1
inactive: [1] 38.5% | [2] 33.8% | [3] 28.2% | [4] 28.2% | [5] 31.3% | [6] 28.7% | [7] 36%
active: [8] 7.41% | [9] 7.09%

O=C(c1nc2ccccc2[nH]1)C1C(c2ccc(Cl)cc2)C2CC3CCCC[C@H]3N2[C@@]12C(=O)Nc1cc(Cl)ccc12 (some centres not stated)
inactive: [1] 66.7% | [2] 34.5% | [3] 48% | [4] 20.1% | [5] 46.4% | [6] 40.5% | [7] 20.6% | [8] 30.2%
active: [9] 7.41%

COc1ccc(/C=N/NC(=O)c2cnn3c2NC(c2ccccc2)C3)cc1OC (configuration not stated)
inactive: [1] 41.9% | [2] 87.2% | [3] 81.8% | [4] 78.9% | [5] 75.6% | [6] 82.6% | [7] 56.1% | [8] 66.7% | [9] 50.3%

O=C(CCN1CCCC1)Nc1ccc2c(Nc3ccc(Br)cc3)c3ccccc3nc2c1
active: [4] -96.8% | [5] -36.1% | [8] -15.6% | [9] -33.8%
inactive: [1] 97.1% | [2] 59.5% | [3] 30% | [6] 29.4% | [7] 15.3%

CCOC(=O)[C@@H]1CCCN(S(=O)(=O)c2ccc(S(=O)(=O)N(CC)CC)c(F)c2)C1
inactive: [1] 62.6% | [2] 46.9% | [3] 85.4% | [4] 69% | [5] 81.4% | [6] 75% | [7] 64.1% | [8] 85.1% | [9] 79.4%

CCCOc1ccc(/C=N/Nc2cc(C)nc3ccc(Cl)cc23)cc1
inactive: [1] 91.4% | [2] 72.8% | [5] 102% | [6] 23.3% | [7] 74.2%
active: [3] -10.8% | [4] 7.59% | [8] 2.96% | [9] -42.5%

C=C1C(=O)O[C@H]2[C@H]1CC/C(C(=O)NCCCCCNC(=O)/C1=C/CC[C@@]3(C)O[C@H]3[C@H]3OC(=O)C(=C)[C@@H]3CC1)=C\CC[C@@]1(C)O[C@@H]21
inactive: [1] 107% | [2] 105% | [3] 109% | [4] 92.6% | [5] 96.5% | [6] 102% | [7] 106% | [8] 105% | [9] 96.2%

Cc1ccc(/C=C(/C#N)n2nnc3cccc(F)c32)cc1
active: [8] 4.82% | [9] 5.52%
inactive: [1] 14.6% | [2] 37.6% | [3] 12.7% | [4] 15.6% | [5] 25.5% | [6] 18.5% | [7] 20.1%

CC(Oc1ccc(C(=O)O)cc1C(F)(F)F)c1ccc(Oc2ccccc2)cn1 (configuration not stated)
inactive: [1] 123% | [2] 103% | [3] 98.3% | [4] 79.2% | [5] 99.5% | [6] 104% | [7] 95.9% | [8] 101% | [9] 106%

Oc1ccc(C(c2ccc(O)cc2)c2ccc(Br)cn2)cc1
inactive: [1] 31.6% | [4] 53% | [6] 21% | [7] 79.5% | [8] 111% | [9] 101%
active: [2] -37.1% | [3] 1.64% | [5] 4.53%

CC1=C(C(=O)/C=C/c2ccc(N(C)C)cc2)C(c2ccccc2)NC(=S)N1 (configuration not stated)
inactive: [1] 102% | [2] 97.7% | [3] 96.9% | [4] 75.4% | [5] 107% | [6] 100% | [7] 89.8% | [8] 108% | [9] 101%

ClC1=C(Br)C(Br)(Br)C(=C(Br)Br)C1(Br)Br
inactive: [1] 110% | [2] 111% | [3] 95.5% | [4] 71.7% | [5] 80.4% | [6] 78.6% | [7] 61.3% | [8] 25.1% | [9] 74.5%

COc1ccc(NC(=O)c2cc(NCc3cc(O)ccc3O)ccc2O)cc1
inactive: [1] 89.3% | [2] 100% | [3] 85.8% | [4] 65.8% | [5] 118% | [6] 97.4% | [7] 107% | [8] 28.5% | [9] 65.2%

C/C(=N\NC(=O)CSc1nc2ccccc2c(=O)n1CCc1ccc(S(N)(=O)=O)cc1)c1ccccn1
inactive: [1] 47.2% | [2] 30.5% | [3] 38.5% | [4] 29.8% | [5] 34.5% | [6] 21.2% | [7] 37.6% | [8] 20.6% | [9] 17.7%

NS(=O)(=O)c1ccc(Cn2c(SCC(=O)N/N=C/c3ccccc3O)nc3ccccc3c2=O)cc1
inactive: [1] 36.6% | [2] 60.1% | [3] 56.2% | [4] 61% | [5] 53.8% | [6] 72.3% | [7] 54.2% | [8] 23.2% | [9] 20.8%
